Compound activity from PubChem BioAssay.
ALDH1A1 inh: blocks purified human ALDH1A1 activity | 7.3% of 220,000 active | Potency, µM (doses to about 75.3 µM), for inactives: at the top dose activity, negative = inhibition, actives largely listed as inhibitors | P00352 | Purified ALDH1A1, NADH fluorescence, propionaldehyde substrate;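 further: potency means the concentration at half of the fitted maximal effect; plate controls were no enzyme wells and a reference inhibitor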
Target sequence (P00352 whole entry, looked up): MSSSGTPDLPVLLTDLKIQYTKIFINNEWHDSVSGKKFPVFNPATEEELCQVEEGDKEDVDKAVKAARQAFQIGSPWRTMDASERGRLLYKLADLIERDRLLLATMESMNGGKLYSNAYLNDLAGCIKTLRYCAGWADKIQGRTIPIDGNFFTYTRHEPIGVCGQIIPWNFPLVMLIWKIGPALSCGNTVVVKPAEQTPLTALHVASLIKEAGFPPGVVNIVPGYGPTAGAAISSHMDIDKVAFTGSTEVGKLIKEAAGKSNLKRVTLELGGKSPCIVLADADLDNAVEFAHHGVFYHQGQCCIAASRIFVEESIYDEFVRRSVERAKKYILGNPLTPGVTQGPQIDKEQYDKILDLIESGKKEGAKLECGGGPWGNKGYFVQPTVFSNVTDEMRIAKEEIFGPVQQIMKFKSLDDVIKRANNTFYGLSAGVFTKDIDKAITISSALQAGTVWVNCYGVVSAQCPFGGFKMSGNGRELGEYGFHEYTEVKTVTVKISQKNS
HPGD block: blocks human HPGD enzyme activity. P15428. purified HPGD, NADH fluorescence kinetic, PGE2 substrate. Potency, µM, without a hit: at the highest dose activity change, negative = inhibition, hits mostly inhibitors. 4.3% of 150,000 active. AID 894; further: potency means the concentration at half of the fitted maximal effect
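NADH formation kinetics: reaction with 30 uM PGE2 and 1 mM NAD+ (final), 20 nM enzyme, Tris-HCl pH 8 with Tween 20, after 15 min compound preincubation at room temperature. Fluorescence change, last versus first of five reads.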
KinaseGlo FLuc: blocks Kinase-Glo luciferase, a counter-screen artifact. Q27757. Kinase-Glo luciferase, ATP luminescence, 8 min. Potency, µM (series often up to 38.3 µM), for the others: at the highest dose activity change, negative = inhibition, actives largely listed as inhibitors. 0.28% of 200,000 active; active means well fitted inhibition curve with a large enough effect; inconclusive means small, poorly fitted or top-dose-only effect; further: potency means the concentration at half of the fitted maximal effect; nearly all actives have a fitted effect of over 60% in size
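Recombinant Kinase-Glo luciferase, 10 uM ATP (linear range), luciferin; imidazole pH 7.2 / KCl / MgCl2 / Tween / BSA buffer; 8 min RT; luminescence.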
LMNA splice mod: LMNA splicing modulation | HeLa LMNA splicing GFP/RFP minigene ratio, 48 h | Potency, µM (series often up to 46.1 µM), without a hit: at the top dose ratio change, negative = inhibition, actives largely listed as inhibitors | 0.01% of 200,000 active; active means well fitted inhibition curve with a large enough effect in the signal ratio, with a control signal flat, not every such curve was filed as active; inconclusive means small, poorly fitted or top-dose-only effect, or effect the other way, or a change in a side signal; the % refers to the signal ratio; further: potency means the concentration at half of the fitted maximal effect
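S3 HeLa stable clones carrying a lamin A-EGFP splicing minigene plus DsRed2 were seeded at 600 cells/well in Opti-MEM with 2% FBS, pin-dosed and incubated 48 h at 37°C. Acumen cytometry (488 nm) gave the GFP/RFP total-intensity ratio.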
PNC inhibitor: perinucleolar compartment assembly inhibition. PC3M PTB-GFP, PNC prevalence imaging, 16 h; stronger effect = lower value. AID 2417. activity change (PNC), negative = inhibition, % at 10 µM. 3.1% of 140,000 active;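 active means readout at or below -70, meaning at least 70% loss of cells showing the perinucleolar compartment, a nuclear body marking cancer cells; inconclusive means readout between -30 and a set limit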;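 further: plate controls were DMSO wells for no effect and camptothecin positive control wells for full effect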
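Compounds are pinned in duplicate onto adhered PC3M cells stably expressing GFP-tagged PTB and incubated 16 h at 37 C. Cells are then fixed, nuclei stained with Hoechst, and PNC-positive cells counted.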
Numbers without * were called inactive; u = inconclusive; x = not tested or not shown; [ ] = another dose, or the depositor's remark. This is a sample that favours compounds with a hit; in the whole collection about 10% have one here. Unless noted, the call rests on the fitted dose curve; in most records, active means well fitted inhibition curve with a large enough effect (not every such curve was filed as active); inconclusive means small, poorly fitted or top-dose-only effect, or another doubt; inactive means no such curve, though single readings can be large or run the other way. Unless noted, on the % scale 0 is the no-effect control and ±100 the full control effect.

SMILES	ALDH1A1 inh	HPGD block	KinaseGlo FLuc	LMNA splice mod	PNC inhibitor
COc1ccc(CSCCN)cc1Cl	3%	3%	-3%	17%	-96*
CCc1cccc(NS(=O)(=O)c2cc(-c3cnc(C)o3)ccc2OC)c1	x	x	x	-26%[46 µM]	x
Cc1cn2c(=O)cc(COC(=O)c3ccc(NC(=O)COc4ccc(C)c(C)c4)cc3)nc2s1	x	x	x	7%[46 µM]	x
CC(C)c1ccc(NC(=S)NN(c2ccccc2)c2ccccc2)cc1	14µM*	22µM*	-1%	14%	-85*
COc1cccc(N2CC(NC(=O)c3ccc4c(c3)OCO4)CC2=O)c1 (stereo not drawn)	x	x	x	4%[46 µM]	x
COc1ccc(OC)c(-n2c(SCC(=O)N3CCc4ccccc43)nc3c(c2=O)SCC3)c1	8%	-15%	0%	-8%	33
O=C(N/N=C/c1coc2ccccc2c1=O)c1cccc([N+](=O)[O-])c1	28µM*	x	-1%	-6%[46 µM]	x
O=C(OCn1ncc(Br)c(Br)c1=O)c1ccccc1Cl	0.4µM*	u	-4%	u	-3
NC(=O)c1c(NC(=O)CCCC(=O)O)sc2c1CCCCCC2	6%	28µM*	0%	u	34
COc1ccc(CNC(=O)Cc2csc3nc(-c4ccc(F)cc4)cn23)cc1	x	x	x	7%[46 µM]	x
O=C(c1ccccc1Cl)N1CCN(CCc2ccccn2)CC1	x	x	x	-2%[46 µM]	x
COc1ccc(O)c(/C=N/NC(=S)Nc2cccc(S(=O)(=O)N(C)C)c2)c1	u	u	-2%	u	60
CCN(CC)S(=O)(=O)c1ccc(OCC(=O)NC2CCS(=O)(=O)C2)c([N+](=O)[O-])c1 (stereo not drawn)	14µM*	x	4%	-9%[46 µM]	x
COc1ccc(C(=O)CCNc2ccc(C)c(Cl)c2)cc1	3.2µM*	0%	2%	-5%	-18
O=C1c2ccccc2CC1Sc1nnc(-c2ccccn2)o1 (stereo not drawn)	3.2µM*	u	5%	10%	13
COc1ccc(-c2csc(NC(=O)CN3C(=O)CCC3=O)n2)cc1	12%	x	1%	x	x
CCc1ccc(CNC(=O)c2ccc3c(c2)nc2n3CCCCC2)cc1	x	x	x	0%[46 µM]	x
C=C(C(C)=O)C(O)c1cccc(Br)c1 (stereo not drawn)	11%	-5%	-1%	x	x
COc1cc(CCNC(C)=O)c(C(=O)/C=C/c2cccc(OC)c2OC)cc1OC	-2%	-8%	1%	x	x
CCOCCOC(=O)COc1ccc2c(-c3ccccc3)cc(=O)oc2c1	18µM*	25µM*	-4%	-6%	-17
CN1CCN(C(=O)c2ccc3c(c2)OCCO3)CC1	3%	16µM*	0%	-3%	10
CCN(CC)CCNC(=O)c1sc2nc3n(c(=O)c2c1C)CCCCC3	x	x	x	-10%[46 µM]	x
CC1CCN(C(=O)CN2C(=O)C(=O)c3ccccc32)CC1	0.35µM*	-7%	3%	-7%	-21
FC(F)Sc1nnc(-c2cccs2)n1-c1ccccc1	26%	-12%	2%	-8%	-80*
CCCCNC(C(=O)Nc1ccc([N+](=O)[O-])cc1Br)c1ccccc1 (stereo not drawn)	u	-9%	1%	u	-118*
SMILES	ALDH1A1 inh	HPGD block	KinaseGlo FLuc	LMNA splice mod	PNC inhibitor
COC(=O)NC(c1ccccc1)C(C#N)C(=O)OC (stereo not drawn)	-1%[13.5 µM]	x	x	x	x
COc1ccc(OC)c(NC(=O)CSc2nnc3ccc4ccccc4n23)c1	x	x	x	10%[46 µM]	x
O=S(=O)(Nc1ccc(N2CCCCC2)cc1)c1cccs1	-2%	25µM*	-7%	u	41
CC(=O)Nc1ccc(NS(=O)(=O)c2cc([N+](=O)[O-])ccc2C)cc1	-1%	x	-1%	x	x
CC(=C(CCOP(=O)(O)O)SC(=O)c1ccccc1)N(C=O)Cc1cnc(C)nc1N	13%	-10%	-7%	u	x
Cn1c(NCc2ccccc2)cc(=O)n(C)c1=O	3%	u	1%	5%	u
CCOc1ncccc1C(=O)Nc1ccccc1C(=O)NCc1ccc2c(c1)OCO2	167%	-22%	-2%	5%	-26
COc1ccc(/C=C2/N=C(SC3CCOC3=O)N(c3cccc(OC)c3)C2=O)cc1 (stereo not drawn)	3.5µM*	x	x	-14%	25
O=C(CCc1ccccc1)c1ccc2c(c1)OCCCO2	u	u	-4%	-13%	-27
CCN(CC)CC(=O)n1c2c(c3ccccc31)CCCC2	32µM*	-10%	2%	9%	-100*
COc1ccccc1CN1CCC2(CC1)CCN(C(=O)c1cc(C(F)(F)F)cc(C(F)(F)F)c1)CC2	5%	-13%	-1%	x	x
C[C@H]1CC[C@@H]2N(C1)C[C@H]1[C@@H]3C[C@H]4[C@@H](C/C(=N\O)[C@H]5C[C@@H](O)CC[C@@]54C)[C@@H]3CC[C@H]1[C@]2(C)O	4%	-6%	0%	x	x
CC(C)[C@H](O)C1=CCCCC1=O	5%	-1%	-1%	x	x
O=C(COS(=O)c1ccccc1)Nc1cc(Cl)ccc1N1CCOCC1 (stereo not drawn)	1.3µM*	x	1%	x	x
CCOC(=O)c1sc(NC(=O)c2ccco2)nc1-c1ccccc1	-2%	-12%	-4%	-9%	-5
CS(=O)(=O)N1N=C(c2cccs2)CC1c1ccco1 (stereo not drawn)	20µM*	x	0%	x	x
COc1ccc(C(=O)N2CCc3ccccc32)cc1	4%	-17%	1%	-8%	-19
Cc1ccc2[nH]c(=O)c(CN(CCCN3CCOCC3)Cc3nnnn3C3CCCC3)cc2c1	u	-3%	9%	8%	-100*
CCOC(=O)Nc1cccc(C(=O)O)c1	6%	1%	-4%	3%	-104*
CN1CCN(C(=S)c2ccc(Cl)cc2)CC1	8%	-7%	-2%	-9%	26
COc1ccc(S(=O)(=O)Nc2ccc(S(=O)(=O)N3CCCCC3)cc2)cc1C	4µM*	-12%	1%	1%	0
CCOCCc1nn2c(=O)cc(COC(=O)c3ccc(NC(=O)c4cccs4)cc3)nc2s1	x	x	x	1%[46 µM]	x
COc1ccccc1Cn1nnc2c(=O)[nH]c(C3CCN(C(=O)c4ccc(C)cc4)CC3)nc21	1%	u	-1%	25%	9
CCOc1ccccc1O[C@@H](c1ccccc1)[C@@H]1CNCCO1	u	-3%	-3%	x	x
COc1ccc(Cn2ccc3nc(C)c(C(=O)N4CCN(c5cccc(OC)c5)CC4)cc3c2=O)cc1	x	x	x	-7%[46 µM]	x
O=C(NC(=S)NC(=O)c1ccccc1F)c1ccccc1F	2µM*	13µM*	-2%	-2%	9
